# The supplement of paper PMC8728848
# Only a selection was taken, and the strongest signals are over-represented in it overall.
# B1: LSectin (Mus musculus), Q8BNX1 (protein)
# chain: MNTGEYNKLGSAIEEVSRGQLGRWECYKQRLFFLVLALLVATVLWALILSTLLSSASSKLRVLLSHQDLLRTNASEQKMTLSSLKDDIGACRNCCSVTKAQLQTTLAEFKDIQAKLMEQESILKELQERVTQDLAKASRDRENIRSELFQALEAVKRQNSSCEQCPPSWLPFQGSCYYFSETQATWDTAQSYCGGQGAHLVIVRGLNEQGFLSQHTRGRGYWLGLRAVRHLNKIQGYRWVDGASLNFSHWNSGEPNDSRGHEDCIMMLHSGLWNDAPCTNERDGWICEKRSSCY
# Tests used:
# Test in all cases: glycan array binding signal (z-score within array); higher = stronger binding
# Details in all cases: glycan notation: IUPAC condensed, linker removed
# [1] = target: Fuc(a1-2)Gal(b1-3)GlcNAc(b1-2)Man(a1-3)[Fuc(a1-2)Gal(b1-3)GlcNAc(b1-2)Man(a1-6)]Man(b1-4)GlcNAc(b1-4)GlcNAc
# Procedure, shortened: (§1)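 Negative Z-scores can be read as non-binding. The Z-score is calculated within each array and then averaged across arrays of one protein sequence at different concentrations or buffers and across linkers. Arrays, 3228 in all, were curated from the Consortium for Functional Glycomics database and kept only where the protein sequence was available.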
# [2] = target: Fuc(a1-2)Gal(b1-3)GlcNAc(b1-3)[Fuc(a1-3)[Gal(b1-4)]GlcNAc(b1-6)]Gal(b1-4)Glc
# Procedure, shortened: as §1
# [3] = target: Fuc(a1-2)Gal(b1-3)GlcNAc(b1-3)[Gal(b1-4)GlcNAc(b1-6)]Gal(b1-4)Glc
# Procedure, shortened: as §1
# Fuc(a1-2)[Gal(a1-3)]Gal = target: Fuc(a1-2)[Gal(a1-3)]Gal
# Procedure, shortened: as §1
# [4] = target: Fuc(a1-2)[Gal(a1-3)]Gal(b1-4)[Fuc(a1-3)]Glc
# Procedure, shortened: as §1
# [5] = target: Fuc(a1-2)[GalNAc(a1-3)]Gal(b1-4)GlcNAc
# Procedure, shortened: as §1
# [6] = target: Fuc(a1-2)[GalNAc(a1-3)]Gal(b1-4)GlcNAc(b1-3)Gal(b1-4)GlcNAc
# Procedure, shortened: as §1
# [7] = target: Fuc(a1-3)[Gal(b1-4)]GlcNAc(b1-2)Man(a1-3)[Fuc(a1-3)[Gal(b1-4)]GlcNAc(b1-2)Man(a1-6)]Man(b1-4)GlcNAc(b1-4)GlcNAc
# Procedure, shortened: as §1
# [8] = target: Gal(a1-4)Gal(b1-4)GlcNAc(b1-2)Man(a1-3)[Gal(a1-4)Gal(b1-4)GlcNAc(b1-2)Man(a1-6)]Man(b1-4)GlcNAc(b1-4)GlcNAc
# Procedure, shortened: as §1
# Gal(b1-3)GlcNAc = target: Gal(b1-3)GlcNAc
# Procedure, shortened: as §1
# [9] = target: Gal(b1-3)GlcNAc(b1-3)Gal(b1-3)GlcNAc
# Procedure, shortened: as §1
# [10] = target: Gal(b1-3)GlcNAc(b1-3)Gal(b1-4)GlcNAc
# Procedure, shortened: as §1
# [11] = target: Gal(b1-3)[Fuc(a1-4)]GlcNAc(b1-3)Gal(b1-3)[Fuc(a1-4)]GlcNAc
# Procedure, shortened: as §1
# [12] = target: Gal(b1-4)GlcNAc(b1-2)Man(a1-6)[GlcNAc(b1-2)Man(a1-3)]Man(b1-4)GlcNAc(b1-4)GlcNAc
# Procedure, shortened: as §1
# [13] = target: Gal(b1-4)GlcNAc(b1-3)[Gal(b1-4)GlcNAc(b1-6)]GalNAc
# Procedure, shortened: as §1
# Gal6S(b1-3)GlcNAc = target: Gal6S(b1-3)GlcNAc
# Procedure, shortened: as §1
# [14] = target: GalNAc(a1-3)GalNAc(a1-3)Gal(a1-4)Gal(b1-4)GlcNAc
# Procedure, shortened: as §1
# Glc(b1-4)Glc = target: Glc(b1-4)Glc
# Procedure, shortened: as §1
# GlcA(b1-3)Gal = target: GlcA(b1-3)Gal
# Procedure, shortened: as §1
# [15] = target: GlcNAc(a1-3)Gal(b1-4)GlcNAc
# Procedure, shortened: as §1
# [16] = target: GlcNAc(b1-2)Man(a1-3)[GlcNAc(b1-2)Man(a1-6)]Man(b1-4)GlcNAc(b1-4)GlcNAc
# Procedure, shortened: as §1
# [17] = target: GlcNAc(b1-2)Man(a1-3)[GlcNAc(b1-2)Man(a1-6)]Man(b1-4)GlcNAc(b1-4)[Fuc(a1-6)]GlcNAc
# Procedure, shortened: as §1
# [18] = target: GlcNAc(b1-2)Man(a1-3)[GlcNAc(b1-4)][GlcNAc(b1-2)Man(a1-6)]Man(b1-4)GlcNAc(b1-4)GlcNAc
# Procedure, shortened: as §1
# [19] = target: GlcNAc(b1-2)[GlcNAc(b1-6)]Man(a1-6)[GlcNAc(b1-2)Man(a1-3)]Man(b1-4)GlcNAc(b1-4)GlcNAc
# Procedure, shortened: as §1
# [20] = target: GlcNAc(b1-2)[GlcNAc(b1-6)]Man(a1-6)[GlcNAc(b1-2)Man(a1-3)][GlcNAc(b1-4)]Man(b1-4)GlcNAc(b1-4)GlcNAc
# Procedure, shortened: as §1
# GlcNAc(b1-3)Gal = target: GlcNAc(b1-3)Gal
# Procedure, shortened: as §1
# GlcNAc3Prop(b1-4)GlcNAc = target: GlcNAc3Prop(b1-4)GlcNAc
# Procedure, shortened: as §1
# [21] = target: Man(a1-3)[Man(a1-6)]Man(a1-6)[Man(a1-3)]Man(b1-4)GlcNAc(b1-4)GlcNAc
# Procedure, shortened: as §1
# Neu5Ac(a2-3)Gal = target: Neu5Ac(a2-3)Gal
# Procedure, shortened: as §1
# [22] = target: Neu5Ac(a2-3)Gal(b1-4)[Fuc(a1-3)]GlcNAc(b1-3)GalNAc
# Procedure, shortened: as §1
binder,measurement,setting,value
B1,glycan array binding signal (z-score),[1],-0.18
same,glycan array binding signal (z-score),[2],-0.187
same,glycan array binding signal (z-score),[3],-0.188
same,glycan array binding signal (z-score),Fuc(a1-2)[Gal(a1-3)]Gal,-0.145
same,glycan array binding signal (z-score),[4],-0.124
same,glycan array binding signal (z-score),[5],-0.176
same,glycan array binding signal (z-score),[6],-0.185
same,glycan array binding signal (z-score),[7],-0.158
same,glycan array binding signal (z-score),[8],-0.18
same,glycan array binding signal (z-score),Gal(b1-3)GlcNAc,-0.132
same,glycan array binding signal (z-score),[9],-0.18
same,glycan array binding signal (z-score),[10],-0.175
same,glycan array binding signal (z-score),[11],-0.172
same,glycan array binding signal (z-score),[12],4.08
same,glycan array binding signal (z-score),[13],-0.192
same,glycan array binding signal (z-score),Gal6S(b1-3)GlcNAc,-0.188
same,glycan array binding signal (z-score),[14],-0.19
same,glycan array binding signal (z-score),Glc(b1-4)Glc,-0.17
same,glycan array binding signal (z-score),GlcA(b1-3)Gal,-0.169
same,glycan array binding signal (z-score),[15],-0.14
same,glycan array binding signal (z-score),[16],6.38
same,glycan array binding signal (z-score),[17],5.47
same,glycan array binding signal (z-score),[18],7.84
same,glycan array binding signal (z-score),[19],4.99
same,glycan array binding signal (z-score),[20],7.22
same,glycan array binding signal (z-score),GlcNAc(b1-3)Gal,-0.164
same,glycan array binding signal (z-score),GlcNAc3Prop(b1-4)GlcNAc,-0.168
same,glycan array binding signal (z-score),[21],-0.172
same,glycan array binding signal (z-score),Neu5Ac(a2-3)Gal,-0.148
same,glycan array binding signal (z-score),[22],-0.154
